# Screens (PubChem)
# GPT2 inh = blocks human glutamate pyruvate transaminase 2; AID 1671188; Q8TD30; Recombinant GPT2, coupled pyruvate oxidase/HRP Amplex Red fluorescence; 100,000 tested, 0.25% active; Potency, µM (titrated, usually from 57.7 µM), inactives show top-dose activity change, negative = inhibition, usual class: inhibitors; also: nearly all actives have a fitted effect of over 60% in size
#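 Recombinant GPT2 (10ng/uL) with 250uM a-KG and 2mM L-alanine, 30 min at room temperature, in HEPES pH 7.5 buffer. Pyruvate detected by pyruvate oxidase/HRP/Amplex Red fluorescence after 30 min in the dark; AOA (50uM) as positive control.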
# HEK293 tox = kills HEK 293 cells; 94,000 tested, 6.6% active; HEK 293 viability, ATP luminescence (CellTiter-Glo), 48-72 h; Potency, µM (titrated, usually from 115 µM), for the others: at the highest dose activity change, negative = cytotoxicity, usual class: inhibitors; also: nearly all actives have a fitted effect of over 60% in size
#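 ATP-coupled CellTiter-Glo luminescence served as viability read-out, recorded 10 min after reagent addition at room temperature. HEK 293 cells, 250 cells/well, had been incubated with pintool-transferred compound for 48 or 72 hr at 37 degree Celsius.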
# hNpr1 antagonist = human Npr1 receptor antagonism | P16066 | AID 1347048 | 76,000 tested, 1.6% active | HEK293 hNpr1 GloSensor cGMP, ANP-stimulated luminescence | Potency, µM (doses to about 46.3 µM), without a hit: at the highest dose activity change, negative = inhibition, most hits filed as inhibitors; calls by dose curve; also: nearly all actives have a fitted effect of over 60% in size
# Target sequence (P16066 whole entry, looked up): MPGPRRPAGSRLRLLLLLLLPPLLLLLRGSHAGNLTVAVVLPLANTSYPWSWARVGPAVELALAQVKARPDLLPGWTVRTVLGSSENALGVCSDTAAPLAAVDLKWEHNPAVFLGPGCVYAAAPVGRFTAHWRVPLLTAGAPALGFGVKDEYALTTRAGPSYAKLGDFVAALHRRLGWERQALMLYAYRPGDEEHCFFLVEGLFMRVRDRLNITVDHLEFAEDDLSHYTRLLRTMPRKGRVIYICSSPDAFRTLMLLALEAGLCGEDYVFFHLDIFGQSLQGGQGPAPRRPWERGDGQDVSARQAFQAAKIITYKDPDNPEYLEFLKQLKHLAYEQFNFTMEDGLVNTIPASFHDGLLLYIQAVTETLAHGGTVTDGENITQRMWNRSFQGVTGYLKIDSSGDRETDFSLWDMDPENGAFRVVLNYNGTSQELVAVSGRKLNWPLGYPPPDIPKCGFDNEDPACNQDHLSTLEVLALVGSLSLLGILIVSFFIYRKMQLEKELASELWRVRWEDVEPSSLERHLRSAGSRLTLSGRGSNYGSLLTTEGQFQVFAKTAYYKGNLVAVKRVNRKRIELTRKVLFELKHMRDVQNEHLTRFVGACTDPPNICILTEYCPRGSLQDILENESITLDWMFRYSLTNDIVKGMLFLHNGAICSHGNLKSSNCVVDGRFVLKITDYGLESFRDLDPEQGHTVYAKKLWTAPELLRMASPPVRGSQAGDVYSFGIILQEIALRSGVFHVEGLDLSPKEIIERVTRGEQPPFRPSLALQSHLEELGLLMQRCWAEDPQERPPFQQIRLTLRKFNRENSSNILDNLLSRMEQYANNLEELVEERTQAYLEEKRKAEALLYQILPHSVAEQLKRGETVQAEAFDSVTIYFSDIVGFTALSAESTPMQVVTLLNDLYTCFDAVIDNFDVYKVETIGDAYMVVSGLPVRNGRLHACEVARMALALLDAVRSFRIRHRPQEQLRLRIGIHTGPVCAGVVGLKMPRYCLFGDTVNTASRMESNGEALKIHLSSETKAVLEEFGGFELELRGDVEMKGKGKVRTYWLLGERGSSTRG
#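 Compound pre-incubated 30 min at room temperature on GloSensor-loaded HEK293 cells stably carrying hNpr1 and the pGS-40F cGMP biosensor. Stimulation uses hNppA at 0.1 nM final; luminescence is taken at baseline and 20 min post-agonist.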
# NIH3T3 tox = cytotoxic compounds in NIH 3T3 cells; NIH 3T3 viability, CellTiter-Glo ATP luminescence, 48-72 h; Potency, µM (titrated, usually from 96.7 µM), inactives show top-dose activity change, negative = cytotoxicity, usual class: inhibitors; 94,000 tested, 4.3% active; AID 1345082; also: nearly all actives have a fitted effect of over 55% in size
#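 Cytotoxicity is measured as loss of cellular ATP: NIH 3T3 cells (400/well) are exposed to compound for 48 or 72 hr at 37 °C, then CellTiter-Glo luminescence is imaged after 10 min at room temperature.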
# FLuc inh = Photinus pyralis luciferase inhibition | purified P. pyralis luciferase, luminescence, biochemical | Potency, µM (series often up to 115 µM), actives largely listed as inhibitors | 76,000 tested, 2.5% active; also: nearly all actives have a fitted effect of over 65% in size
#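 Luminescence read by CCD imager after adding enzyme (10nM final) to wells holding compound, titrated in qHTS. Substrates 10uM each D-luciferin and ATP; buffer 50mM Tris acetate pH 7.5, 10mM Mg acetate, Tween-20, BSA.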
# Starred values were filed as active, the others as inactive; i = inactive; ? = inconclusive; . = not tested or not shown; ! = not active in a repeat; [ ] = another dose, or the depositor's remark. Sampled rows, rich in hits. Any-hit rate of the full collection: about 10%. Unless noted, calls follow the shape of the dose curve; as a rule, active = well fitted curve in the direction sought with a large enough effect; inconclusive = small, poorly fitted or top-dose-only effect, or another doubt; inactive = no such curve, though single readings can be large; an effect the other way counts as inactive or inconclusive. % is scaled to controls: 0 for no effect and ±100 for the full control effect; potency is read from the fitted curve at half-maximal effect.
SMILES,GPT2 inh,HEK293 tox,hNpr1 antagonist,NIH3T3 tox,FLuc inh
O=C(NCc1ccc2c(c1)OCO2)c1ccc2nnc(C3CCOCC3)n2c1,.,3%,.,-3%,.
Cc1noc(C)c1-c1cc2cc(CN(C)C)oc2c(Nc2ccn(C)n2)n1,-1%[88.5 µM],?,1%[70.6 µM],?,i
COc1cccc(-c2cc(C(=O)N3CCC(Cc4ccccc4)CC3)c3cnn(C)c3n2)c1,.,45µM*,.,?,.
CCc1ccc(CNC(=O)C2CCN(C(=O)c3nnn4c3COC(c3ccc(C)cc3)C4)CC2)cc1 (centres undefined),i,-16%,-13%,-12%,40µM*
O=C1CCN(CC(O)C(F)(F)F)c2ccc(F)cc2CN1Cc1ccco1 (centres undefined),.,-19%,.,?,.
c1ccc(-c2cc(CC3(NCC4CCCCC4)COC3)no2)cc1,3%[88.5 µM],100µM*,?,?,i
COc1ccc(Nc2ccnc(N3CCN(C(=O)c4ccc(C)cc4)CC3)n2)cc1,-1%,13µM*,.,32µM*,.
COC(=O)[C@@H]1CCCN1c1ccc(-c2nc(-c3ccccc3F)no2)cn1,-29%,40µM*,14µM*,?,?
Cc1nn2c(c1-c1ccccc1-c1ccccc1)N(C(=O)c1cccnc1)CCC2,-16%[88.5 µM],-28%[172 µM],-9%[70.6 µM],?,i
O=C(Nc1ccc(C2(C(=O)NCC3CC3)CCCCC2)cc1)C1CC1,5%,-8%,4%,-4%,i
CCc1nc2c(c(-c3ccc(Cl)cc3)n1)CN([S+](C)(=O)[O-])CC2,i,i,4%[70.6 µM],45µM*,i
CCOc1ccccc1CN1C[C@@H]2C(=O)N(Cc3ccc4c(c3)OCO4)C(=O)[C@@H]2C1,i,?,-2%,?,i
c1ccc(OCC2CN(Cc3ccncc3)CC23CN(c2ccccc2)C3)cc1 (centres undefined),-1%[88.5 µM],?,-2%[70.6 µM],89µM*,i
COCC(=O)NC1CCC12CCN(C(=O)Nc1ccc3c(c1)OCCO3)CC2 (centres undefined),0%,-23%,-10%,?,45µM*
O=C(NCc1cccnc1)c1nc(-c2ccccc2)cc2[nH]ccc12,-4%[88.5 µM],89µM*,-3%[70.6 µM],?,i
O=C(NCc1ccccc1)C1CCCN1C(=O)c1cccc(-c2ccccn2)c1 (centres undefined),i,-5%,.,-24%,.
O=C1CN(C(=O)c2ccc(Cl)cc2)CC(O)CN1Cc1ccc(Cl)cc1 (centres undefined),.,?,.,-40%,.
c1ccc(-c2nc3ccncc3[nH]2)nc1,0%[88.5 µM],45µM*!,8%[70.6 µM],?,i
CN(Cc1ccccc1)Cc1ccc(-c2ccccc2)cc1,i,?,0%[70.6 µM],-21%[138 µM],i
COc1ccc(NC(=O)Cn2c(N3CCc4ccccc4C3)nc(C)cc2=O)cc1Cl,i,40µM*,-6%,35µM*,i
CC(C)c1nc(N(C)Cc2cc(-c3cccnc3)no2)c2cnn(C)c2n1,i,?,-4%,?,i
O=C1CC2CCCC(C1)N2C(=O)c1ccc(C(F)(F)F)cc1,i,-19%[172 µM],3%[70.6 µM],-27%[138 µM],i
Cn1ncc2c(C(=O)NC3CC3)cc(-c3ccc(Cl)nc3)nc21,-3%[88.5 µM],?,.,?,.
O=c1[nH]c(C2CCCN(Cc3ccccc3)C2)nn1-c1ccccc1 (centres undefined),i,100µM*,16%[70.6 µM],89µM*,i
Cc1ccc(C(=O)NCCn2ccn3nc(-c4ccc(C)cc4C)cc3c2=O)cc1,i,i,4%,-7%,?
SMILES,GPT2 inh,HEK293 tox,hNpr1 antagonist,NIH3T3 tox,FLuc inh
CC(C)(C)C(=O)N1CC[C@@H](CC(=O)O)[C@@H](CC2=NCCc3ccc(C(C)(C)C)cc32)C1,3%[88.5 µM],-25%[172 µM],6%[70.6 µM],100µM*,i
O=C(C[C@@H]1CCNC[C@@H]1Cc1cc(-c2ccccc2)on1)NCc1ccc(F)cc1,?,40µM*,-10%[70.6 µM],40µM*,i
O=C(CN1C(=O)NC2(CCCCC2)C1=O)Nc1ccc(F)cc1,-6%,?,2%,-11%,i
CN1CCCCC12Cc1ccccc1CN(C(=O)c1ccccc1)C2 (centres undefined),-6%,?,.,-22%,.
COc1ccccc1Cn1c(=O)c(C(=O)NCC(F)(F)F)nc2cccnc21,i,-11%,.,-31%,.
N#Cc1cccc(CN2CCOC[C@H]2c2ncc(-c3ccc(Cl)cc3)[nH]2)c1,0%[88.5 µM],?,?,100µM*,i
COCC(=O)NC1CCN(c2nccc(Nc3ccc(OC)cc3)n2)CC1,i,?,.,?,.
CCCN1CCC(N2CCC(C(=O)Nc3cccc(-c4cccc(F)c4)c3)CC2)CC1,-9%,22µM*,-20%,25µM*,i
CC(=O)N1Cc2ccccc2CC2(CCCCN2CC2CCCC2)C1 (centres undefined),-22%,?,.,?,.
CN1CCN(c2ccc3ncc(Nc4ccccc4F)n3n2)CC1,?,112µM*,-2%[70.6 µM],?,i
Cn1ncc2c(C(=O)NCc3ccc(Cl)cc3)cc(-c3cccc(F)c3)nc21,.,40µM*,.,32µM*,.
CCOc1cccc(CN2CC[C@@](C)(O)[C@H](N3CCCC3)C2)c1,i,-8%,6%,-12%,i
Cc1ccc(C2Cn3nnc(C(=O)N4CCC(C(=O)NCc5cc(F)cc(F)c5)CC4)c3CO2)cc1 (centres undefined),-1%,-6%,-1%,i,16µM*
CN(C)c1ccc(C(=O)NC2CCN(c3cc(-c4ccc(Cl)cc4)[nH]n3)CC2)cc1,i,?,-3%,-19%,i
Cc1nn(-c2ccccc2)c2c1C(C(C)C)N(C1CCCN(C(=O)Cc3cccc(Cl)c3)C1)C2=O (centres undefined),.,28µM*,.,?,.
O=C([C@@H]1C[C@@H](O)[C@H](O)[C@@H]2NC(=S)N(c3ccc(Cl)cc3)[C@@H]21)N1CCCCC1,-5%[88.5 µM],-19%[172 µM],4%[70.6 µM],-14%[138 µM],50µM*
Cn1ncc2c(C(=O)N3CCCC3)cc(-c3ccccc3F)nc21,.,?,.,-24%[138 µM],.
CC(C)(C)C(=O)N1CCC(c2nn(-c3ccccc3)c(=O)[nH]2)CC1,1%[88.5 µM],?,0%[70.6 µM],-10%[138 µM],50µM*
